Assay outcomes as filed in PubChem.
A549 viability: kills or reduces viability of A549 cells in Nrf2 counter-screen | A549 ARE-Fluc cells, CellTiter-Fluor viability, 18-24 h | Potency, µM (top dose mostly 46 µM), for inactives: at the top dose activity change, negative = cytotoxicity, usual class: inhibitors | actives 0.16% (n = 390,000) | AID 504648; note: potency is the fitted concentration of half-maximal effect
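A549 ARE_Fluc cells in 5% FBS OPTI-MEM were exposed to compounds in concentration-response for 18-24 h at 37 deg C. Viability was read by CellTiter-Fluor fluorescence (Ex 405/Em 525) after 30 min, before the luciferase read.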
Nrf2 inh: blocks Nrf2 signaling; A549 ARE-Fluc reporter, luciferase luminescence, 18-24 h; Potency, µM (top dose mostly 46 µM), for the others: at the highest dose activity change, negative = inhibition, hits mostly inhibitors; actives 2.1% (n = 360,000); note: potency is the fitted concentration of half-maximal effect; nearly all actives have a fitted effect of over 60% in size
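Nrf2 activity is the BugLite luminescence, read 15 min after reagent at room temperature, following CellTiter-Fluor cytotoxicity readout (30 min, 37C). Compound titrations were applied for 18-24 h to 5000 A549 ARE_Fluc cells/well in 5% FBS OPTI-MEM.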
KB-V1 MDR tox: kills drug-selected multidrug resistant KB-V1 cells; KB-V1 MDR cells viability, CellTiter-Glo, 72 h; Potency, µM (titrated, usually from 46.1 µM), most hits filed as cytotoxic; actives 3.4% (n = 400,000); AID 1347076; note: potency is the fitted concentration of half-maximal effect; nearly all actives have a fitted effect of over 60% in size
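Readout: CellTiter-Glo luminescence, 10 min after addition. Cells: KB-V1 MDR subline, 72 h at 37 degrees C with compound. Analysis: corrected, normalized data fitted to concentration-effect curves.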
KB-3-1 cytotox: kills parental KB-3-1 adenocarcinoma cells. KB-3-1 viability, CellTiter-Glo ATP luminescence, 72 h. Potency, µM (doses to about 46.1 µM), most hits filed as cytotoxic. actives 1.4% (n = 400,000). AID 1347075; note: potency is the fitted concentration of half-maximal effect; nearly all actives have a fitted effect of over 60% in size
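Multi-concentration cytotoxicity screen in KB-3-1 cells grown in DMEM lacking phenol red with 10% FBS. After 72 h at 37 °C with compound, ATP-dependent luminescence was recorded.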
Giardia kill: kills Giardia lamblia | Giardia lamblia trophozoite viability | activity change, % at 7.66 µM, hits read low | actives 0.15% (n = 340,000); in the data active = activity change below about -80%; inconclusive = between about -30% and that limit;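 note: parasites exposed to compound for two days anaerobically before the ATP read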
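Anaerobic 48 hrs incubation at 37 deg C of 100 trophozoites/well with test compounds; ATPLite 1-Step luminescence, 15-30 min RT, reports cellular ATP as viability.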
PI4K2A inh: blocks human PI4K2A kinase activity. AID 1346378. actives 0.13% (n = 420,000). Q9BTU6. activity change, negative = inhibition, % at 76.9 µM. purified PI4K2A, ADP-Glo luminescence, 1 h; active compounds read low; in the data active = activity change below about -50%; inconclusive = mostly about -30% to -49%;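 note: -100% = wells without enzyme as full effect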
Target sequence (Q9BTU6 whole entry, looked up): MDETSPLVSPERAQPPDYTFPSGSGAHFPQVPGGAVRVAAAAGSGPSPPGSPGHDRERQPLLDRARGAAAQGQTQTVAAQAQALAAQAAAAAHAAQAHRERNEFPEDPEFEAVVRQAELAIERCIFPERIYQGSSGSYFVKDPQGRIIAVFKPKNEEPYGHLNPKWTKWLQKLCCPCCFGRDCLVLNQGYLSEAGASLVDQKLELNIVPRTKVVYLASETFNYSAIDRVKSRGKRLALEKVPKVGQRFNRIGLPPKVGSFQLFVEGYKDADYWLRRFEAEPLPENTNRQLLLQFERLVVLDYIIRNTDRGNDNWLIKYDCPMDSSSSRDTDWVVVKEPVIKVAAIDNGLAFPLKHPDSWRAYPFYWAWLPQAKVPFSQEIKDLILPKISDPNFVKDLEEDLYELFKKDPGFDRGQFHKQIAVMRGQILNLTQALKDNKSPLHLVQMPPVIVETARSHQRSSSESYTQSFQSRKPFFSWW
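ADP-Glo luminescence measured ADP generated by PI4K2A enzyme (4 ug/mL before mixing) with 1.2 mM PI substrate (pre-mix) and 300 microM ATP (pre-mix). Tris pH7.5 buffer with MgCl2, Triton X-100; 1 h reaction at ambient temperature.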
An asterisk follows results filed as active; i = inactive; u = inconclusive; x = no result shown; [ ] = dose if it differs, or a comment. Rows were chosen to be rich in hits. Some 5.7% of all compounds tested hit in one or more screens of this group. Unless noted, calls come from the whole dose curve; as a rule, active = well fitted curve in the direction sought with a large enough effect; inconclusive = small, poorly fitted or top-dose-only effect, or another doubt; inactive = no such curve, though single readings can be large; an effect the other way counts as inactive or inconclusive. Unless noted, % is set by controls: 0 for no effect and ±100 for the full control effect.

SMILES	A549 viability	Nrf2 inh	KB-V1 MDR tox	KB-3-1 cytotox	Giardia kill	PI4K2A inh
N#Cc1c(N2CCN(C(=O)c3ccco3)CC2)nc(-c2ccccc2)c2c1CCCC2	u	18.4µM*	20.6µM*	i	6.6	-1.9
O=C(/C(=C/O)N=Nc1ccc(Cl)cc1)c1ccncc1	u	x	i	13µM*	2.6	2.8
C=CC(=O)Nc1ccc(N(C)c2ccnc(Nc3ccc(N4CCN(C)CC4)cc3)n2)cc1	7.31µM*	14.8%	u	i	-4.8	-6.5
CCc1ccc2nc(N=C(N)N)nc(C)c2c1	-15.8%	u	i	23.1µM*	0.0	-0.9
CCN(CC)CC(C)(C)C(=O)/C=C/c1ccc(/C=C/C(=O)C(C)(C)CN(CC)CC)cc1	16.4µM*	20.6µM*	i	u	-4.1	14.2
Cc1ccc(S(=O)(=O)N2[C@H](c3ccc(Cl)cc3)CC(=O)[C@@H]3CN(S(=O)(=O)c4ccccc4C)[C@H](c4ccc(Cl)cc4)C[C@@H]32)cc1	x	x	i	i	x	1.3
CC(C)(C)N(NC(=O)Nc1cccc(F)c1)C(=O)c1ccccc1Cl	x	x	x	x	x	-2.9
N#CC(c1ccccc1)C1CCN(Cc2ccccc2)CC1 (stereo not drawn)	1.9%	1.8%	20.6µM*	i	-7.5	-1.6
Nc1[nH]c(C(=O)c2ccccc2)c(-c2ccc(O)cc2)c1C(=O)NCCc1c[nH]c2ccccc12	x	x	x	x	x	-7.1
COC(=O)c1[nH]c2cc(OC)ccc2c1NC(=O)CN1CCN(c2cccc(C)c2)C(C)C1 (stereo not drawn)	-18.0%	u	20.6µM*	u	5.8	3.9
CC1(C)Cc2c(C#N)c(N3CCN(C(=O)c4ccccc4Cl)CC3)nc(-c3ccco3)c2CS1	-8.3%	x	i	i	8.7	-52.6*
O=S(=O)(c1ccccc1Br)N1CCN(c2nc(-c3cccs3)nc3ccccc23)CC1	2.4%	u	i	i	-8.1	x
CCCCNS(=O)(=O)CC1NCCc2ccccc21 (stereo not drawn)	x	x	x	x	x	-4.2
CN1CC=C(c2ccccc2)N(c2ccc(Cl)cc2)C1=O	x	x	x	x	x	4.7
COc1ccc(C(=O)/C=C/C(=O)N(CC(=O)NC2CCCCC2)Cc2cccs2)c(O)c1	u	u	u	u	-26.3	-1.9
O=C(NCC1COCCO1)C1CCN(S(=O)(=O)c2cccc3ccccc23)CC1 (stereo not drawn)	x	x	x	x	x	-2.6
COCCn1c(C)cc(C(=O)COC(=O)c2ccc(Cl)c(S(N)(=O)=O)c2)c1C	0.2%	u	23.1µM*	i	u	3.9
C[C@@H]1CCN(C2CC2)S(=O)(=O)c2ccc(N3CC[C@@H](O)C3)cc2O1	x	x	x	x	x	0.5
O=C1CCCN1c1ccc(S(=O)(=O)N2CCC(c3ccccc3)CC2)cc1	-3.7%	u	2.59µM*	i	4.3	5.6
O=C(OCC(=O)N1CCCCC1)c1cc(=O)[nH]c2ccccc12	-1.3%	68.4%	i	i	-6.9	-3.6
CCc1cccc(CC)c1NC(=O)COC(=O)C1(c2ccc(Cl)cc2)CCCC1	3.2%	-6.7%	4.61µM*	i	12.1	-1.0
COc1cc(NC(=O)c2ccccc2)c(C)cc1NC(=O)CSc1nnc(-c2cnccn2)n1-c1ccc(C)cc1	x	x	x	x	x	2.4
COc1ccc(Br)cc1C1NC(c2ccc3c(c2)OCO3)=CC(c2cc(Cl)ccc2O)N1 (stereo not drawn)	-2.4%	-15.4%	x	x	1.7	x
C(=N\c1ncnc2sccc12)/NOCc1ccccc1	1.2%	x	u	u	-14.9	3.6
O=C(c1ccco1)N1CCC(c2nc3c(nnn3Cc3ccccc3Cl)c(=O)[nH]2)CC1	-14.0%	-8.2%	i	i	5.6	-0.3
SMILES	A549 viability	Nrf2 inh	KB-V1 MDR tox	KB-3-1 cytotox	Giardia kill	PI4K2A inh
CC1(C)CC(NC(=O)c2sc3cc(Cl)ccc3c2Cl)CC(C)(C)N1	2.9%	2.8%	18.4µM*	u	6.3	5.5
COc1cccc2c(=O)cc(C)n(CC(=O)Nc3ccc(C)c(C)c3)c12	-9.3%	u	u	i	1.0	-4.7
COC(=O)c1sc2nc(SCc3ccccc3C)n(N)c(=O)c2c1C	1.5%	6.8%	i	i	24.3	-3.5
CCn1c(=O)c(C(=O)CN2CCCc3ccccc32)c(N)n(Cc2ccccc2)c1=O	-3.4%	16.4µM*	u	u	-3.1	-4.0
CC1CCN(Cc2c(C(=O)N/N=C/c3cc(Cl)ccc3O)nnn2-c2nonc2N)CC1	-5.9%	-24.6%	u	2.06µM*	-14.7	1.7
COc1ccc(C2CC(=O)N(C)c3ccccc3S2)cc1OC (stereo not drawn)	1.2%	u	u	i	18.5	3.3
CCOC(=O)c1c(C)n(C)c2ccc(OC)c(NC(=O)CCN3CCSCC3)c12	u	18.7%	13µM*	i	-8.8	1.9
COc1ccc(CNC(=O)COc2cc3c(c4oc(=O)cc(C)c24)CCC(C)(C)O3)cc1	-15.2%	u	i	i	-2.7	3.2
O=C(Nc1cccc(Br)c1)c1cccc(OC(=S)N2CCOCC2)c1	-1.9%	16.4µM*	u	u	-4.5	-1.0
CC(C)CCNC(=O)C1CCN(c2nc3ccccc3o2)CC1	-8.2%	x	13µM*	u	15.0	-1.1
Cc1ccc(S(=O)(=O)N2CCN(c3nc(-c4cccs4)nc4cccnc34)CC2)cc1	-1.2%	6.1%	i	i	-6.1	x
NS(=O)(=O)c1ccc(NC(=O)CSc2n[nH]c(=O)n2Cc2ccccc2)cc1	1.4%	13.4%	i	i	-6.2	0.8
COc1ccc(NC2=NCC(Cc3ccc(Br)cc3)S2)cc1 (stereo not drawn)	-1.6%	2.9%	i	23.1µM*	11.9	-1.2
COc1ccc(OC)c(N/C=C/C(=O)c2ccccc2)c1	-2.3%	u	i	i	-2.0	-51.7*
Nc1ncnc2c1ncn2[C@@H]1O[C@H](CO)[C@@H](O)[C@H]1O	-4.0%	-0.6%	i	i	-6.4	u
O=C1NC(CCc2ccccc2)C(=O)N1Cc1ccccc1Cl (stereo not drawn)	-4.7%	-0.8%	16.4µM*	i	-18.0	-6.6
O=C(/C=C/c1ccco1)NC(=S)Nc1cccc([N+](=O)[O-])c1	u	-35.5%	u	u	20.7	-5.6
COC(=O)c1cc(S(=O)(=O)N2CCN(c3cccc(C(F)(F)F)c3)CC2)cn1C	x	x	x	x	x	-5.8
O=C(CSc1nnc(CNc2ccc(F)cc2)o1)N1CCN(C(=O)c2ccco2)CC1	1.6%	-26.5%	i	u	27.5	-2.9
